# According to the supplement of paper PMC12645437, “Orthogonal IMiD-Degron Pairs Induce Selective Protein Degradation in Cells” (ACS Chemical Biology, 2025):
# The full ranking holds about 8,300 sequences; the median of “log2 fold change of degron read counts, EGFP-low vs EGFP+ sorted cells (limma voom), compound-induced degradation” is about -1.1, and the highest 2% start at about 3.2. What follows is part of a selection rich in the highest values, with near analogues and random picks from the rest.
# T1: CRBN, Q96SW2
# T1 chain: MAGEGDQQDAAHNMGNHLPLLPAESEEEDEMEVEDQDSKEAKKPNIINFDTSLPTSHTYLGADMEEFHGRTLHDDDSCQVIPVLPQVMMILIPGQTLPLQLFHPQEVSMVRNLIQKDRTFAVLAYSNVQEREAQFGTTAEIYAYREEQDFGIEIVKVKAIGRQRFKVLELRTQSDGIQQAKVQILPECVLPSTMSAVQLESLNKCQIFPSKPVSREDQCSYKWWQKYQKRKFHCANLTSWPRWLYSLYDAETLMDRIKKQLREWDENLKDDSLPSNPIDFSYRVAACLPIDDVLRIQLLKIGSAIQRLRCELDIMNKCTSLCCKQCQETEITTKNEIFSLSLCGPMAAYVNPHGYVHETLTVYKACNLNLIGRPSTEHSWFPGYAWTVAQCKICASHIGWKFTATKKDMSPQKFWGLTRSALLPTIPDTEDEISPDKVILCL
# B1: 46F_47H_49E_50I_52G_53A_54C_55F_67L_, Q9UKT9 (peptide)
# chain: FHCEICGACFTQKGNLLRHIKL
# B2: 46F_47N_49E_50I_52G_53A_54C_55F_67L_, Q9UKT9 (peptide)
# chain: FNCEICGACFTQKGNLLRHIKL
# B3: 46F_47A_49E_50I_52G_53A_54C_55F_67L_, Q9UKT9 (peptide)
# chain: FACEICGACFTQKGNLLRHIKL
# B4: 46F_47I_49E_50I_52G_53A_54C_55F_67L_, Q9UKT9 (peptide)
# chain: FICEICGACFTQKGNLLRHIKL
# B5: 46F_47W_49E_50I_52G_53A_54C_55F_67L_, Q9UKT9 (peptide)
# chain: FWCEICGACFTQKGNLLRHIKL
# B6: 46F_47F_49E_50I_52G_53A_54C_55F_67L_, Q9UKT9 (peptide)
# chain: FFCEICGACFTQKGNLLRHIKL
# B7: 46F_47L_49E_50I_52G_53A_54C_55F_67L_, Q9UKT9 (peptide)
# chain: FLCEICGACFTQKGNLLRHIKL
# B8: 46F_47E_49N_50Q_52G_53H_54I_55F_67L_, Q9UKT9 (peptide)
# chain: FECNQCGHIFTQKGNLLRHIKL
# B9: 46F_47V_49E_50I_52G_53R_54M_55F_67L_, Q9UKT9 (peptide)
# chain: FVCEICGRMFTQKGNLLRHIKL
# B10: 46F_47H_49E_50I_52G_53H_54N_55F_67L_, Q9UKT9 (peptide)
# chain: FHCEICGHNFTQKGNLLRHIKL
# B11: 46F_47E_49N_50I_52G_53A_54H_55F_67L_, Q9UKT9 (peptide)
# chain: FECNICGAHFTQKGNLLRHIKL
# B12: 46F_47T_49E_50I_52G_53A_54Q_55F_67L_, Q9UKT9 (peptide)
# chain: FTCEICGAQFTQKGNLLRHIKL
# B13: 46F_47M_49E_50I_52G_53A_54Q_55F_67L_, Q9UKT9 (peptide)
# chain: FMCEICGAQFTQKGNLLRHIKL
# B14: 46F_47Y_49E_50I_52G_53A_54Q_55F_67L_, Q9UKT9 (peptide)
# chain: FYCEICGAQFTQKGNLLRHIKL
# B15: 46F_47F_49E_50I_52G_53A_54Q_55F_67L_, Q9UKT9 (peptide)
# chain: FFCEICGAQFTQKGNLLRHIKL
# B16: 46F_47E_49E_50I_52G_53A_54Q_55F_67L_, Q9UKT9 (peptide)
# chain: FECEICGAQFTQKGNLLRHIKL
# B17: 46F_47I_49E_50I_52G_53A_54Q_55F_67L_, Q9UKT9 (peptide)
# chain: FICEICGAQFTQKGNLLRHIKL
# B18: 46F_47L_49E_50I_52G_53A_54Q_55F_67L_, Q9UKT9 (peptide)
# chain: FLCEICGAQFTQKGNLLRHIKL
# B19: 46F_47D_49E_50I_52G_53A_54Q_55F_67L_, Q9UKT9 (peptide)
# chain: FDCEICGAQFTQKGNLLRHIKL
# B20: 46F_47W_49E_50I_52G_53A_54Q_55F_67L_, Q9UKT9 (peptide)
# chain: FWCEICGAQFTQKGNLLRHIKL
# B21: 46F_47R_49E_50I_52G_53A_54Q_55F_67L_, Q9UKT9 (peptide)
# chain: FRCEICGAQFTQKGNLLRHIKL
# B22: 46F_47H_49E_50I_52G_53A_54Q_55F_67L_, Q9UKT9 (peptide)
# chain: FHCEICGAQFTQKGNLLRHIKL
# B23: 46F_47Q_49E_50I_52G_53A_54Q_55F_67L_, Q9UKT9 (peptide)
# chain: FQCEICGAQFTQKGNLLRHIKL
# B24: 46F_47N_49P_50I_52G_53A_54E_55F_67L_, Q9UKT9 (peptide)
# chain: FNCPICGAEFTQKGNLLRHIKL
# B25: 46F_47E_49D_50I_52G_53A_54R_55F_67L_, Q9UKT9 (peptide)
# chain: FECDICGARFTQKGNLLRHIKL
# B26: 46F_47R_49P_50I_52G_53H_54K_55F_67L_, Q9UKT9 (peptide)
# chain: FRCPICGHKFTQKGNLLRHIKL
# B27: 46F_47S_49N_50Q_52G_53R_54M_55F_67L_, Q9UKT9 (peptide)
# chain: FSCNQCGRMFTQKGNLLRHIKL
# B28: 46F_47H_49N_50Q_52G_53H_54K_55F_67L_, Q9UKT9 (peptide)
# chain: FHCNQCGHKFTQKGNLLRHIKL
# Target: T1, CRBN, Q96SW2
# Test: log2 fold change of degron read counts, EGFP-low vs EGFP+ sorted cells (limma voom), compound-induced degradation; higher = more compound-induced degradation of the degron-EGFP fusion; degrons are variants of IKZF1/3 zinc finger 2; compound dose not given here
# Settings: Jurkat, 18 h
# Experimental: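 Pooled library of 8380 IKZF3 ZF2 degron mutants (positions 146-167 varied within the IKZF3 130-189 degron; only the varied core is printed, flanks not printed) fused to EGFP with IRES-mCherry, lentivirally expressed in Jurkat cells. mCherry+ cells were treated with one IMiD compound for 18 h (dose not stated) and FACS-sorted into EGFP-low and EGFP+ populations. Degron sequences were counted by NGS, and log2FC (EGFP-low vs EGFP+) was estimated by limma voom over 3 biological replicates.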
# [1] = compound: compound 19 (5-tert-butyl-thalidomide)
# [2] = compound: compound 22 (5-morpholino-thalidomide)
# [3] = compound: compound 33 (diphenyl IMiD analogue)
# 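Also: pooled lentiviral library of zinc finger degron-EGFP fusions in mCherry-positive Jurkat cells, FACS-sorted after compound exposure, with degron abundance counted by next-generation sequencing.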
Sequence,log2 fold change of degron read counts [1],log2 fold change of degron read counts [2],log2 fold change of degron read counts [3],log2 fold change of degron read counts (compound: thalidomide)
B1,2.97,2.54,1.42,0.134
B2,2.72,0.812,0.513,0.0996
B3,3.71,2.6,1.54,0.745
B4,-0.122,2.02,2.45,2.64
B5,3.85,3.79,2.77,1.16
B6,3.78,3.84,2.33,1.61
B7,1.19,-0.209,1.6,1.57
B8,-3.19,-3.02,-3.5,-3.26
B9,-2.37,-1.56,-0.324,-0.297
B10,-2.97,-3.92,-2.88,-3.29
B11,-1.95,-2.29,0.157,0.612
B12,0.557,1.85,2.25,2.92
B13,0.486,0.824,2.7,1.97
B14,3.6,3.55,3.13,2.12
B15,3.67,3.67,2.56,1.93
B16,-0.353,-0.866,1.45,2.5
B17,0.506,2.86,3.06,3.16
B18,1.29,-0.49,1.79,2.07
B19,2.04,0.951,-0.0023,1.29
B20,3.54,3.93,2.7,2.04
B21,0.162,0.149,1.38,1.94
B22,2.66,2.64,2,0.968
B23,0.962,2.24,2.41,3.56
B24,1.92,0.348,0.475,0.897
B25,-0.106,-1.6,-0.318,1.69
B26,-2.46,-2.78,-1.61,-1.55
B27,-2.45,-3.15,-2.32,-2.79
B28,-2.56,-3.05,-2.84,-2.45
